# Laboratory results as given in the supplement of paper PMC12282887.
# ± gives the standard deviation of the averaged measurements.
# Experiments:
# Assay in all cases: promoter activity interaction Z-score (Lux/OD deviation from empty-vector control); higher = stronger promoter induction by the compound
# [1] = test system: E. coli BW25113 acrABp lux reporter
# Procedure, shortened: (§1)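 Low-copy luxCDABE promoter reporters were carried by E. coli BW25113, either wild type or lacking one of three genes, grown in 40 µl LB Lennox in 384-well plates at 37°C. Each compound was run at four 1:2 dilutions in biological duplicates, with OD600 and luminescence read every 30 min for 12 h. Integration used 0–8 h for wild type and 1–9 h for deletion strains, and wells under 10% of the median growth value were removed. Luminescence normalised to growth was fitted against a control, and the Z-transformed residual is the score.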
# [2] = test system: E. coli BW25113 micFp lux reporter
# Procedure, shortened: as §1
# [3] = test system: E. coli BW25113 ompFp lux reporter
# Procedure, shortened: as §1
# [4] = test system: E. coli BW25113 robp lux reporter
# Procedure, shortened: as §1
# [5] = test system: E. coli BW25113 soxSp lux reporter
# Procedure, shortened: as §1
# [6] = test system: E. coli BW25113 tolCp lux reporter
# Procedure, shortened: as §1
# [7] = 17.4 µg/ml, genetic background: wild type
# [8] = 17.4 µg/ml, genetic background: ΔmarA
# [9] = 17.4 µg/ml, genetic background: Δrob
# [10] = 17.4 µg/ml, genetic background: ΔsoxS
# [11] = 34.9 µg/ml, genetic background: wild type
# [12] = 34.9 µg/ml, genetic background: ΔmarA
# [13] = 34.9 µg/ml, genetic background: Δrob
# [14] = 34.9 µg/ml, genetic background: ΔsoxS
# [15] = 69.8 µg/ml, genetic background: wild type
# [16] = 69.8 µg/ml, genetic background: ΔmarA
# [17] = 69.8 µg/ml, genetic background: Δrob
# [18] = 69.8 µg/ml, genetic background: ΔsoxS
# [19] = 139.6 µg/ml, genetic background: wild type
# [20] = 139.6 µg/ml, genetic background: ΔmarA
# [21] = 139.6 µg/ml, genetic background: Δrob
# [22] = 139.6 µg/ml, genetic background: ΔsoxS
compound,measurement,setting,value
Nc1ccn(C[C@@H](CO)OCP(=O)(O)O)c(=O)n1 [Cidofovir],promoter activity interaction Z-score,[1]; [7],-0.283 ± 0.054
same,promoter activity interaction Z-score,[1]; [8],0.149 ± 0.3
same,promoter activity interaction Z-score,[1]; [9],-0.0654 ± 0.1
same,promoter activity interaction Z-score,[1]; [10],-0.0538 ± 0.14
same,promoter activity interaction Z-score,[1]; [11],0.196 ± 0.13
same,promoter activity interaction Z-score,[1]; [12],-0.657 ± 0.64
same,promoter activity interaction Z-score,[1]; [13],0.0446 ± 0.2
same,promoter activity interaction Z-score,[1]; [14],0.215 ± 0.4
same,promoter activity interaction Z-score,[1]; [15],0.219 ± 0.079
same,promoter activity interaction Z-score,[1]; [16],0.553 ± 0.79
same,promoter activity interaction Z-score,[1]; [17],-0.00642 ± 0.084
same,promoter activity interaction Z-score,[1]; [18],0.0852 ± 0.5
same,promoter activity interaction Z-score,[1]; [19],0.22 ± 0.15
same,promoter activity interaction Z-score,[1]; [20],-0.132 ± 0.17
same,promoter activity interaction Z-score,[1]; [21],0.233 ± 0.03
same,promoter activity interaction Z-score,[1]; [22],0.385 ± 0.26
same,promoter activity interaction Z-score,[2]; [7],0.0224 ± 0.19
same,promoter activity interaction Z-score,[2]; [8],0.0154 ± 0.092
same,promoter activity interaction Z-score,[2]; [9],-0.0713 ± 0.17
same,promoter activity interaction Z-score,[2]; [10],0.11 ± 0.48
same,promoter activity interaction Z-score,[2]; [11],-0.0338 ± 0.16
same,promoter activity interaction Z-score,[2]; [12],-0.00819 ± 0.0042
same,promoter activity interaction Z-score,[2]; [13],-0.103 ± 0.19
same,promoter activity interaction Z-score,[2]; [14],-0.106 ± 0.1
same,promoter activity interaction Z-score,[2]; [15],-0.121 ± 0.16
same,promoter activity interaction Z-score,[2]; [16],-0.0731 ± 0.046
same,promoter activity interaction Z-score,[2]; [17],-0.0746 ± 0.21
same,promoter activity interaction Z-score,[2]; [18],-0.0778 ± 0.17
same,promoter activity interaction Z-score,[2]; [19],-0.297 ± 0.16
same,promoter activity interaction Z-score,[2]; [20],-0.185 ± 0.15
same,promoter activity interaction Z-score,[2]; [21],-0.00734 ± 0.29
same,promoter activity interaction Z-score,[2]; [22],-0.28 ± 0.054
same,promoter activity interaction Z-score,[3]; [7],-0.101 ± 0.21
same,promoter activity interaction Z-score,[3]; [8],-0.0401 ± 0.19
same,promoter activity interaction Z-score,[3]; [9],-0.282 ± 0.46
same,promoter activity interaction Z-score,[3]; [10],0.292 ± 0.4
same,promoter activity interaction Z-score,[3]; [11],0.3 ± 0.056
same,promoter activity interaction Z-score,[3]; [12],-0.163 ± 0.48
same,promoter activity interaction Z-score,[3]; [13],0.122 ± 0.34
same,promoter activity interaction Z-score,[3]; [14],0.493 ± 0.19
same,promoter activity interaction Z-score,[3]; [15],0.00967 ± 0.29
same,promoter activity interaction Z-score,[3]; [16],-0.0743 ± 0.39
same,promoter activity interaction Z-score,[3]; [17],-0.0183 ± 0.51
same,promoter activity interaction Z-score,[3]; [18],0.835 ± 0.063
same,promoter activity interaction Z-score,[3]; [19],0.281 ± 0.35
same,promoter activity interaction Z-score,[3]; [20],0.0677 ± 0.43
same,promoter activity interaction Z-score,[3]; [21],1.05 ± 0.56
same,promoter activity interaction Z-score,[3]; [22],0.354 ± 0.32
same,promoter activity interaction Z-score,[4]; [7],0.0479 ± 0.44
same,promoter activity interaction Z-score,[4]; [8],-0.325 ± 0.089
same,promoter activity interaction Z-score,[4]; [9],-0.283 ± 0.23
same,promoter activity interaction Z-score,[4]; [10],0.755 ± 0.19
same,promoter activity interaction Z-score,[4]; [11],0.8822 ± 0.0041
same,promoter activity interaction Z-score,[4]; [12],-0.684 ± 0.34
same,promoter activity interaction Z-score,[4]; [13],0.316 ± 0.54
same,promoter activity interaction Z-score,[4]; [14],0.739 ± 0.8
same,promoter activity interaction Z-score,[4]; [15],-0.0584 ± 0.52
same,promoter activity interaction Z-score,[4]; [16],-0.117 ± 0.21
same,promoter activity interaction Z-score,[4]; [17],0.528 ± 1.2
same,promoter activity interaction Z-score,[4]; [18],0.716 ± 0.15
same,promoter activity interaction Z-score,[4]; [19],0.0675 ± 0.18
same,promoter activity interaction Z-score,[4]; [20],-0.557 ± 0.22
same,promoter activity interaction Z-score,[4]; [21],0.839 ± 0.21
same,promoter activity interaction Z-score,[4]; [22],0.434 ± 0.44
same,promoter activity interaction Z-score,[5]; [7],0.0175 ± 0.013
same,promoter activity interaction Z-score,[5]; [8],0.0495 ± 0.085
same,promoter activity interaction Z-score,[5]; [9],-0.108 ± 0.04
same,promoter activity interaction Z-score,[5]; [10],0.122 ± 0.064
same,promoter activity interaction Z-score,[5]; [11],-0.0402 ± 0.16
same,promoter activity interaction Z-score,[5]; [12],0.0487 ± 0.082
same,promoter activity interaction Z-score,[5]; [13],0.0552 ± 0.025
same,promoter activity interaction Z-score,[5]; [14],0.246 ± 0.033
same,promoter activity interaction Z-score,[5]; [15],-0.0559 ± 0.065
same,promoter activity interaction Z-score,[5]; [16],0.167 ± 0.11
same,promoter activity interaction Z-score,[5]; [17],-0.0558 ± 0.063
same,promoter activity interaction Z-score,[5]; [18],0.254 ± 0.11
same,promoter activity interaction Z-score,[5]; [19],0.021 ± 0.14
same,promoter activity interaction Z-score,[5]; [20],-0.0152 ± 0.023
same,promoter activity interaction Z-score,[5]; [21],0.0293 ± 0.054
same,promoter activity interaction Z-score,[5]; [22],-0.0927 ± 0.013
same,promoter activity interaction Z-score,[6]; [7],0.134 ± 0.031
same,promoter activity interaction Z-score,[6]; [8],0.258 ± 0.13
same,promoter activity interaction Z-score,[6]; [9],-0.735 ± 1.3
same,promoter activity interaction Z-score,[6]; [10],-0.0946 ± 0.53
same,promoter activity interaction Z-score,[6]; [11],-0.218 ± 0.42
same,promoter activity interaction Z-score,[6]; [12],-0.677 ± 0.19
same,promoter activity interaction Z-score,[6]; [13],0.0662 ± 0.039
same,promoter activity interaction Z-score,[6]; [14],1.55 ± 0.98
same,promoter activity interaction Z-score,[6]; [15],-0.434 ± 0.14
same,promoter activity interaction Z-score,[6]; [16],-0.318 ± 0.84
same,promoter activity interaction Z-score,[6]; [17],-0.696 ± 1
same,promoter activity interaction Z-score,[6]; [18],-0.168 ± 1
same,promoter activity interaction Z-score,[6]; [19],-0.582 ± 0.18
same,promoter activity interaction Z-score,[6]; [20],-0.123 ± 0.94
same,promoter activity interaction Z-score,[6]; [21],0.23 ± 0.54
same,promoter activity interaction Z-score,[6]; [22],-0.453 ± 0.91
